Activity calls are given as the source filed them.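 The calls were made as follows, unless noted: active = inhibition of the reporter signal at or above 50%; inactive = inhibition below 50%.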

Experiment [1] in a line: inhibitors of TNFa-induced NFkB p65 translocation, primary screen, imaging, HUVEC, MLSMR starter and 10KST1 sets (AID 438;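 active = inhibition above 20% together with a positive visual image hit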;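 also: compound added about 3h40 before a 20 min TNFalpha stimulation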;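 as to inhibition: signal is the nuclear over cytoplasmic p65 intensity ratio per well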). The note with it: HUVEC TNFa-induced p65 nuclear translocation; cell count: measured here: nuclei count (cytotoxicity indicator), at 2.08 µM; inhibition: at 2 µM, stronger effect = higher value, 0% TNFa-plus-vehicle, 100% no-TNFa wells.
Experiment [2] can be described thus: inhibitors of mutant huntingtin aggregation, primary screen, imaging, exon1htt(103Q)mCFP cells, high-content imaging (AID 483;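 active = visual image review flags a hit and inhibition of aggregation exceeds 20%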;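 also: compound exposure lasted 3 days before fixation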;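 as to nuclei count: percent of the per-plate median nuclei count of sample wells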). To be noted: exon1htt(103Q)mCFP cell line, aggregate imaging, at 2 µM; inhibition of aggregation: stronger effect = higher value; nuclei count: measured here: cell count, toxicity.
The nature of experiment [3]: inhibitors of E-selectin induction by TNFa, primary screen, imaging, HUVEC, immunofluorescence, MLSMR starter and 10KST1 sets (AID 487;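 active = visually confirmed hit in the image check and inhibition above 20%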;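 as to inhibition: signal is fraction of cell area covered by stained E-selectin grains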;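 as to nuclei count: 100% = median nuclei count of all wells on the same plate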). The note with it: HUVEC TNFalpha-induced E-selectin immunofluorescence imaging, at 2 µM; inhibition: stronger effect = higher value; nuclei count: measured here: cell number, toxicity.
Experiment [4] has as its target Voltage-gated potassium channel subunit beta-2 (Rattus norvegicus) (UniProt P62483). As to the kind of experiment: KvBeta enzyme negative modulators, primary screen, biochemical, NADPH fluorescence (AID 622;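 active = fluorescence slope higher than the sample average by over 3 SD, cut at about -0.22 in these data, passing the limit was not always enough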;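 also: slope of raw intensity against log time taken from 70 to 1610 s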). To be noted: recombinant KvBeta, 4-cyanobenzaldehyde reduction, at 10 µM, stronger effect = higher value.
For experiment [5] the target is unchanged. As to the kind of experiment: KvBeta positive modulators, primary screen, biochemical, NADPH fluorescence (AID 623;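 active = NADPH fluorescence slope more negative than the mean of all samples by about 3 SD, 99.7% confidence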;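 also: fluorescence intensity change per second fitted from 20 to 320 s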). To be noted: Recombinant KvBeta, NADPH fluorescence decrease slope, 10 min; at 10 µM; stronger effect = lower value.
For experiment [6], the target named is Alpha-2C adrenergic receptor (Homo sapiens) (UniProt P18825). The experiment is described as follows: modulators of alpha2C/GIRK thallium flux, primary screen, cell-based, HEK293 alpha2C/GIRK1/2 (AID 624;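 active = fluorescence slope after compound addition differing from the mean of all screened samples at 99.7% confidence, in either direction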;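 also: slope of fluorescence ratio to pre-addition baseline per second over 15 to 24 s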). The note with it: thallium flux BTC fluorescence, at 10 µM, actives lie on both sides.
A short description of experiment [7]: inhibitors of Sendai virus-induced IRF3 signaling, primary screen, TLR/RLR signaling modifier project, cell-based, Sendai virus stimulus, luciferase, 10K MLSCN set (AID 602276;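 active = inhibition at or above 50% at 10 µM; inactive = inhibition below 50%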;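 also: firefly luciferase from ISG56 promoter only with Renilla not read in this screen; 0% = Sendai virus plus DMSO and 100% = medium plus DMSO without virus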). The note with it: HEK293 RL24 IRF3 luciferase reporter, at 10 µM, stronger effect = higher value. Background: In a reporter assay the amount or activity of a reporter protein is the signal.
The nature of experiment [8]: inhibitors of poly I:C-induced TLR3 signaling, primary screen, cell-based, poly I:C stimulus, luciferase, 10K MLSCN set (AID 602277). To be noted: HEK293-TLR3 RL24 IRF3 luciferase reporter, at 10 µM, stronger effect = higher value.

Chain of Voltage-gated potassium channel subunit beta-2 (Rattus norvegicus) (P62483 whole entry, looked up): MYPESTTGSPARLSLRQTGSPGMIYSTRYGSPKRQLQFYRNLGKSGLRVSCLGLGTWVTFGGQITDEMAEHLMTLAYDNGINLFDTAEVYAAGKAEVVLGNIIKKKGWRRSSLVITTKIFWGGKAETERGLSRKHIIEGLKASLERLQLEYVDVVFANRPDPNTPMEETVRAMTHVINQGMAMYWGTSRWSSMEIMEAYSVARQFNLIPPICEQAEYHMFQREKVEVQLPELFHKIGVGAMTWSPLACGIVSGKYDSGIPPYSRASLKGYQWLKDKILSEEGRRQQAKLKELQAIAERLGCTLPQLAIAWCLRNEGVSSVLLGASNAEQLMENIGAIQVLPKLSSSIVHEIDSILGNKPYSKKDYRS
Chain of Alpha-2C adrenergic receptor (Homo sapiens) (P18825 whole entry, looked up): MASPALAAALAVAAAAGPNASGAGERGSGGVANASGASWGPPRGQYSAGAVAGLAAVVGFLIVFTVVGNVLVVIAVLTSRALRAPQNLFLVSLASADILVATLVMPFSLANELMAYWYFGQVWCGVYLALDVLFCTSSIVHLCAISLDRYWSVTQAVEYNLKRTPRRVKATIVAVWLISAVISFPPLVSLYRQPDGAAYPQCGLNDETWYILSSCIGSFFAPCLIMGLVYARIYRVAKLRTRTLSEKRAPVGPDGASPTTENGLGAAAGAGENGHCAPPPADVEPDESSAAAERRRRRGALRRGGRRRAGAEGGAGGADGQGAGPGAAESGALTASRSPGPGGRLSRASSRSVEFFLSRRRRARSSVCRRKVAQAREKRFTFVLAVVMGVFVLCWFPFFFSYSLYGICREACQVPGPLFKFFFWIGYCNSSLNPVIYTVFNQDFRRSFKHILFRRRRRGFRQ

Turning to `NS(=O)(=O)c1ccc(NC(=O)N[C@@H](Cc2ccccc2)C(=O)O)cc1`, in experiment [1], the cell count came out at 292. Further, the inhibition (in general, the change of the read-out against control, counted positive when it falls) was -0.8% (inactive) in experiment [1], 16.6% (inactive) in experiment [3], 10.6% (inactive) in experiment [7] and 16.6% (inactive) in experiment [8]. The inhibition of aggregation in experiment [2] was 5.2% (inactive). Further, the values for the nuclei count in experiment [2] and in experiment [3] were 104% and 99.7%, respectively. The fluorescence slope in experiment [4] is -0.485 (inactive). The NADPH fluorescence slope in experiment [5] is -4.3e-05 (inactive). For the same compound, the slope in experiment [6] was 0.00476 (inactive).
Regarding `CCn1nnnc1SCC(=O)Nc1nc(-c2cccs2)cs1`, the cell count in experiment [1] was determined as 327. Besides, the inhibition was -8.9% (inactive) in experiment [1], -63.9% (inactive) in experiment [3], 15.8% (inactive) in experiment [7] and 20.5% (inactive) in experiment [8]. For the same compound, the inhibition of aggregation in experiment [2] was 9.4% (inactive). Further, the nuclei count in experiment [2] amounted to 100%; in experiment [3] it was 104%. The fluorescence slope in experiment [4] was -0.491 (inactive). In experiment [5], the NADPH fluorescence slope is -4.6e-05 (inactive). Besides, the slope in experiment [6] is 0.00497 (inactive).
Turning to `c1ccc(-c2nc3nonc3c3nc4ccccc4n23)cc1`, in experiment [1], the cell count was 333. Also, the inhibition is -12.4% (inactive) in experiment [1], -40.9% (inactive) in experiment [3], 9.01% (inactive) in experiment [7] and -7.48% (inactive) in experiment [8]. The inhibition of aggregation in experiment [2] is 1.1% (inactive). In addition, the figures for the nuclei count in experiment [2] and in experiment [3] were 95.8% and 94.2%, respectively. In experiment [4], the fluorescence slope was -0.244 (inactive). Also, the NADPH fluorescence slope in experiment [5] is -2.9e-05 (inactive). For the same compound, in experiment [6], the slope is 0.00529 (inactive).
In the case of `Cn1c(=O)cc(OCC(=O)NCCCN2CCN(Cc3ccccc3)CC2)c2ccccc21`, the cell count in experiment [1] was 505. The inhibition is -6.9% (inactive) in experiment [1], -124% (inactive) in experiment [3], -11.8% (inactive) in experiment [7] and 31.2% (inactive) in experiment [8]. Also, in experiment [2], the inhibition of aggregation is 4.5% (inactive). Also, the nuclei count in experiment [2] came to 86.8%; in experiment [3], 135%. The fluorescence slope in experiment [4] was -0.556 (inactive). Also, the NADPH fluorescence slope in experiment [5] was 2.6e-05 (inactive). Also, the slope in experiment [6] was 0.00749 (inactive).
For `O=C(CN(Cc1ccc(F)cc1)C(=O)Cn1nnc2ccccc21)NCC1CCCO1` (centres undefined), in experiment [1], the cell count is 438. Besides, the inhibition in experiment [1] was -6.8% (inactive); in experiment [3], -33% (inactive); in experiment [7], 13.2% (inactive); in experiment [8], 26.1% (inactive). For the same compound, the inhibition of aggregation in experiment [2] is 5.8% (inactive). Also, the nuclei count in experiment [2] amounted to 107%; in experiment [3] it was 84%. Also, the fluorescence slope in experiment [4] is -0.434 (inactive). In addition, in experiment [5], the NADPH fluorescence slope is 7.2e-05 (inactive). Besides, in experiment [6], the slope is 0.00612 (inactive).
Take `O=C(NCC1CCCO1)c1cccc(N2C(=O)C3C4C=CC(C4)C3C2=O)c1` (centres undefined): the cell count in experiment [1] came to 628. Also, the inhibition in experiment [1] is 8.8% (inactive); in experiment [3], -16.1% (inactive); in experiment [7] it was 8.37% (inactive); in experiment [8] it was 10.8% (inactive). In addition, the inhibition of aggregation in experiment [2] is 0% (inactive). Moreover, the nuclei count in experiment [2] worked out at 101%; in experiment [3], 118%. In addition, in experiment [4], the fluorescence slope was -0.42 (inactive). Moreover, in experiment [5], the NADPH fluorescence slope is -4e-05 (inactive). Besides, the slope in experiment [6] was 0.00583 (inactive).
For `COc1ccc(-c2nnc3sc(C(C)N4C(=O)c5ccccc5C4=O)nn23)cc1` (centres undefined), the cell count in experiment [1] turned out to be 528. In addition, the inhibition is -3.3% (inactive) in experiment [1], -8.9% (inactive) in experiment [3], -9.81% (inactive) in experiment [7] and -4.7% (inactive) in experiment [8]. For the same compound, the inhibition of aggregation in experiment [2] was 2.3% (inactive). Further, the nuclei count was 91.9% in experiment [2] and 105% in experiment [3]. For the same compound, the fluorescence slope in experiment [4] was -0.45 (inactive). Moreover, the NADPH fluorescence slope in experiment [5] is 4.5e-05 (inactive). Further, the slope in experiment [6] is 0.00329 (inactive).
For the compound `Cn1c(C(=O)NCCC2=CCCCC2)cc2c(=O)n3ccccc3nc21`, in experiment [1], the cell count was 261. In addition, the inhibition in experiment [1] was 31.6% (active); in experiment [3], 46.7% (inactive); in experiment [7], -27.5% (inactive); in experiment [8], -62% (inactive). In addition, the inhibition of aggregation in experiment [2] was 5.6% (inactive). The nuclei count is 92.2% in experiment [2] and 71.3% in experiment [3]. The fluorescence slope in experiment [4] was -0.128 (active). In experiment [5], the NADPH fluorescence slope was 1.2e-05 (inactive). In experiment [6], the slope is 0.00542 (inactive).
Take `CN(C)c1ccc(C(=O)OCC(=O)NC2CCCCC2)cc1`: the cell count in experiment [1] was found to be 548. Further, the inhibition is -0.3% (inactive) in experiment [1], -46.5% (inactive) in experiment [3], 16.6% (inactive) in experiment [7] and 10.9% (inactive) in experiment [8]. The inhibition of aggregation in experiment [2] was 4.3% (inactive). For the same compound, the nuclei count in experiment [2] came out at 90.3%; in experiment [3] it was 110%. Also, the fluorescence slope in experiment [4] is -0.475 (inactive). The NADPH fluorescence slope in experiment [5] is -3.6e-05 (inactive). For the same compound, the slope in experiment [6] was 0.00547 (inactive).
Turning to `COc1ccc(CC(=O)Nc2ccc(OC)c(NC(=O)c3ccco3)c2)cc1`, the cell count in experiment [1] came to 580. Besides, the inhibition in experiment [1] was 22% (active); in experiment [3], -70.8% (inactive); in experiment [7], -27.5% (inactive); in experiment [8], -49.2% (inactive). Besides, the inhibition of aggregation in experiment [2] was 4% (inactive). Also, the nuclei count in experiment [2] is 99.6%; in experiment [3], 146%. The fluorescence slope in experiment [4] was -0.417 (inactive). Also, the NADPH fluorescence slope in experiment [5] was 9.4e-05 (inactive). In addition, the slope in experiment [6] is 0.00901 (inactive).
As to `CC(C)c1nc(N2CCN(C(=O)c3ccco3)CC2)c2c3c(sc2n1)CCCC3`, in experiment [1], the cell count worked out at 748. Also, the inhibition is -9.7% (inactive) in experiment [1], -7.6% (inactive) in experiment [3], 15.9% (inactive) in experiment [7] and -5.95% (inactive) in experiment [8]. In addition, the inhibition of aggregation in experiment [2] was -12.3% (inactive). The results for the nuclei count in experiment [2] and in experiment [3] were 94.5% and 103%, respectively. For the same compound, the fluorescence slope in experiment [4] is -0.486 (inactive). For the same compound, the NADPH fluorescence slope in experiment [5] was 5.1e-05 (inactive). The slope in experiment [6] is 0.00628 (inactive).
Turning to `Cc1ccc2c(c1)CCCN2C(=O)C1CCCO1` (centres undefined), the cell count in experiment [1] is 354. For the same compound, the inhibition is -6.4% (inactive) in experiment [1], -84.4% (inactive) in experiment [3], 10.7% (inactive) in experiment [7] and 17.6% (inactive) in experiment [8]. In experiment [2], the inhibition of aggregation was 7.6% (inactive). Besides, the nuclei count was found to be 95% in experiment [2] and 86.9% in experiment [3]. Also, the fluorescence slope in experiment [4] was -0.417 (inactive). The NADPH fluorescence slope in experiment [5] is -4e-05 (inactive). For the same compound, the slope in experiment [6] was 0.00423 (inactive).
Regarding `O=c1cc(C(F)F)oc2c1ccc1ccccc12`, the cell count in experiment [1] was found to be 398. Besides, the inhibition in experiment [1] was -4% (inactive); in experiment [3], -244% (inactive); in experiment [7], 9.69% (inactive); in experiment [8] it was 19.9% (inactive). For the same compound, the inhibition of aggregation in experiment [2] is 14.2% (inactive). Also, the results for the nuclei count in experiment [2] and in experiment [3] were 94% and 99.4%, respectively. The fluorescence slope in experiment [4] was -0.349 (inactive). In addition, the NADPH fluorescence slope in experiment [5] was -1.6e-05 (inactive). Moreover, the slope in experiment [6] was 0.00247 (inactive).
In the case of `COc1ccc(-c2nnc(SCC(=O)N3CCOCC3)o2)cc1OC`, the cell count in experiment [1] was found to be 603. Moreover, the inhibition was 19% (inactive) in experiment [1], 38.5% (inactive) in experiment [3], -13.3% (inactive) in experiment [7] and 4.93% (inactive) in experiment [8]. In experiment [2], the inhibition of aggregation was -39.9% (inactive). For the same compound, the nuclei count in experiment [2] came out at 86.5%; in experiment [3], 78.3%. Besides, the fluorescence slope in experiment [4] was -0.54 (inactive). Further, the NADPH fluorescence slope in experiment [5] was 1.3e-05 (inactive). Moreover, in experiment [6], the slope was 0.0068 (inactive).

Source of the values: PubChem BioAssay.
